Bioassay records (PubChem)
D2 ag-1 – HTS Assay for Allosteric Agonists of the Human D2 Dopamine Receptor: Primary Screen for Agonists; HEK293 T-REx D2 cells, calcium flux agonist mode; 340,000 tested, 0.53% active; D(2) dopamine receptor (Homo sapiens), P14416; activation, % at 2 µM;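 active means activation over 3 SD above normal in the single-dose calcium agonist read, cut at about 30% in these data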; further: 0% is about no effect
Target sequence (P14416 whole entry, looked up): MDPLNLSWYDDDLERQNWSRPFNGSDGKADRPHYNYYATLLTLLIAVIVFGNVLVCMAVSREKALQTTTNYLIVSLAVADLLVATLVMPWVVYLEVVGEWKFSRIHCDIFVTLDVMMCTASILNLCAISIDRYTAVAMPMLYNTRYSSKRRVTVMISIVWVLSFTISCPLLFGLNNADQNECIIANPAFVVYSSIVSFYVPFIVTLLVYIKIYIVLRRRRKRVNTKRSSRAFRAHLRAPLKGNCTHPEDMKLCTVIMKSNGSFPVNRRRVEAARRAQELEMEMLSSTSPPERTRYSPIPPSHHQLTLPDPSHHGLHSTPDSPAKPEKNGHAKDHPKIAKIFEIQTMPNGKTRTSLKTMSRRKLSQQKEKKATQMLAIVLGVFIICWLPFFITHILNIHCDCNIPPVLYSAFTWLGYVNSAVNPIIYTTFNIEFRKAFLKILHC
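HEK293 Trex D2 cells, tetracycline-induced, o/n 30 C 5% CO2; no-wash Ca dye, RT 30–90 min; 10-cycle baseline, 23 nl cpd added, kinetic Ca read 180 s; agonist hits = positive Ca response.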
D2 PAM-1 – HTS Assay for Positive Allosteric Modulators of the Human D2 Dopamine Receptor: Primary Screen for Potentiators; potentiation, % at 10 µM; D(2) dopamine receptor (Homo sapiens), P14416; HEK293 T-REx D2, calcium flux, EC20 dopamine potentiation; 340,000 tested, 0.34% active;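 active means potentiation over 3 SD above the plate norm, cut at about 30% in these data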; further: 0% is about no effect
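Potentiation of an EC20 dopamine calcium response measured kinetically over 180 s, after a preceding 180 s compound-only read flagging agonists. Cells: inducible Hek293 Trex D2 line, 4000/well, cultured overnight at 30 C before dye loading.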
D2 PAM-2 – Beta-Arrestin HTS for Positive Allosteric Modulators of the Human D2 Dopamine Receptor: Potentiators; DiscoveRx D2 beta-arrestin cells, luminescence, 90 min; 100% = 57 uM dopamine signal; 360,000 tested, 0.23% active; AID 624464, 2012; potentiation, % (no concentration beside the values); D(2) dopamine receptor (Homo sapiens), P14416; in the data active means potentiation above about 50%
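D2 cells co-treated with compound plus 50 nM dopamine (EC20) for 90 min at 37 deg C to detect potentiation. Beta-arrestin recruitment was read as enzyme-fragment luminescence after 1 h at ambient temperature. Full response was set by 57 uM dopamine.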
D2 antag – HTS Assay for Allosteric Antagonists of the Human D2 Dopamine Receptor: Primary Screen for Antagonists; D(2) dopamine receptor (Homo sapiens), P14416; HEK293 TREx D2 cells, calcium flux, dopamine EC80; inhibition, % at 10 µM; 340,000 tested, 2% active; AID 485344, 2010; in the data active means inhibition above about 30%; inactive means below that, where a call was filed; further: 0% is about no effect
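Antagonism is scored as inhibition of an EC80 dopamine-evoked calcium signal in a force-coupled, tetracycline-inducible HEK293 T-REx D2 line, with compound present 180 s before agonist.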
D2 ag-2 – Beta-Arrestin HTS for Positive Allosteric Modulators of the Human D2 Dopamine Receptor: Agonists | D(2) dopamine receptor (Homo sapiens), P14416 | DiscoveRx PathHunter D2 beta-arrestin, luminescence, 90 min; 100% = 57 uM dopamine signal | activation, % (no concentration beside the values) | 360,000 tested, 0.084% active; in the data active means activation above about 40%
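DiscoveRx PathHunter D2 beta-arrestin cells (2,100/well) attached overnight, then compound-stimulated 90 min at 37 C in HBSS/10 mM HEPES/0.1% Tween-20 buffer; beta-galactosidase complementation read by luminescence after 1 h at ambient temperature. Dopamine 57 uM final (EC100) as control.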
An asterisk follows results filed as active; nt = not tested or not shown. This is a sample that favours compounds with a hit; in the whole collection about 2.4% have one here.

SMILES | D2 ag-1 | D2 PAM-1 | D2 PAM-2 | D2 antag | D2 ag-2
O=C(Oc1ccccc1F)c1ccc2c(=O)n3c(nc2c1)CCC3 | 0 | -7 | 6 | 32* | -1
CCCS(=O)(=O)N1CC(=O)N(c2ccccc2F)C(C)(C(=O)NC2CCCCCC2)C1 (centres undefined) | 0 | -7 | nt | nt | nt
Nc1ccc(O)cc1C(=O)OCC(=O)c1ccc(C2CCCCC2)cc1 | 0 | -4 | 77* | -7 | 13
O=C(CSC1=NCCN1)Nc1ccccc1[N+](=O)[O-] | 0 | -17 | -15 | -5 | -9
CCn1c(=O)c(C(=O)NNC(=O)c2ccccc2F)c(O)c2ccccc21 | 48* | -9 | -5 | 21 | 3
O=C(Nc1ccc2c(c1)C(=O)OC2)c1ccc(C(F)(F)F)cc1 | -1 | -15 | -15 | 34* | -3
CCOc1cc(C2C(C(=O)OC)=C(C)N=C3SC(C)C(=O)N32)ccc1OC(C)=O (centres undefined) | 0 | 4 | -14 | -1 | -3
CCOc1ccc(CN2C(=O)c3ccccc3Sc3ccc(C(=O)NC4CCC(C)CC4)cc32)cc1 (centres undefined) | 1 | 8 | nt | nt | nt
CCOCCCNC(=O)c1cc(C)nn1-c1ccccc1 | 1 | 6 | -5 | 36* | -6
C(#Cc1ccccc1)CN1CCCCC1 | 0 | -5 | -21 | -21 | -3
COc1ccccc1CNCC(=O)Nc1ccc(N2CCOCC2)cc1 | 33* | -14 | -4 | 3 | -1
Cc1cccc(CNc2ccc(C(CC(N)=O)NC(=O)Cc3cccc4ccccc34)cc2[N+](=O)[O-])c1 (centres undefined) | -1 | 2 | -4 | 34* | -4
COc1ccc(OC)c(CN2CCN(CCCc3ccccc3)C(CCO)C2)c1 (centres undefined) | 1 | -35 | -4 | 69* | -2
CCC1CCc2sc(C(=O)O)cc2C1 (centres undefined) | 0 | 7 | -3 | -15 | -1
Cc1ccc(S(=O)(=O)N(C)c2ccc(OCC(=O)Nc3nnc(C4CC4)s3)cc2)cc1 | 1 | 5 | 0 | 2 | 0
COc1cccc(-c2nnc(SCC(=O)N(C(C)C)C(C)C)o2)c1 | 0 | 31* | -11 | -1 | -2
Cc1cccc(OCCn2nnc3sc4c(c3c2=O)CCCC4)c1 | -1 | 2 | nt | nt | nt
Cc1cc(C=C2C(=O)c3ccccc3C2=O)c(C)n1-c1ccc(Cl)cc1 | 1 | 9 | -8 | 33* | -3
O=C(COC(=O)c1cc(-c2ccccc2)nc2ccccc12)c1ccc(Br)cc1 | nt | -1 | nt | nt | nt
Oc1ccc(NCc2ccccc2OCc2ccccc2F)cc1 | 0 | 5 | 115* | 17 | 14
CCC1CCCCN1CCCCOc1cccc(Cl)c1 (centres undefined) | 0 | -25 | -16 | 55* | -1
O=C(c1ccc(CN2CCc3ccccc3C2)cc1)N1CCCCC1 | 14 | -20 | -37 | 35* | -2
COc1ccc(CCNC(=O)CCC(=O)c2cccs2)cc1OC | 27 | -9 | -4 | 44* | -4
O=C(C1CCCN(S(=O)(=O)c2ccc(Br)s2)C1)N1CCN(c2ccc(F)cc2)CC1 (centres undefined) | -2 | 4 | nt | nt | nt
COc1cc(C(=O)Nc2ccccc2N2CCCCC2)cc(OC)c1OC | -1 | -9 | -2 | 0 | -2
O=C(NCc1ccccc1)c1c2c(nc3ccccc13)C(=O)N(C1CCCCC1)C2 | 1 | 11 | nt | nt | nt
Cc1cc(C)c(C#N)c(N2CCN(S(=O)(=O)Cc3ccccc3)CC2)n1 | -2 | 12 | -6 | -13 | -6
Cc1cc(NC(=O)CCC(=O)N(Cc2ccco2)C2(C(=O)NC3CCCC3)CCCCC2)no1 | 0 | 1 | -10 | 5 | -9
CN(c1ccccc1)S(=O)(=O)c1ccc(C(=O)NCc2ccccc2CN2CCCC2)cc1 | 0 | -20 | -37 | 0 | -2
CCC1=C(OC(=O)N(CC)CC)N2C(=O)OC(=NCC(=O)OC)[C@]2(Cc2ccccc2)[C@H]2C1=CC[C@H]1C(=O)NC(=O)[C@H]12 | 1 | -1 | -6 | 53* | -4
